From the supplement of paper PMC10849652
Of roughly 8,800 targets only a part is listed; those with a hit were picked by preference. About 0.5% of all pairs of compound and target were hits.

Assays:
Experiment in all cases: log2 fold change, soluble protein after heating vs DMSO (PISA); higher = thermal stabilisation; K562 lysate, 10 uM; active = over 0.2 and 3.5 SD of the protein, either way, in both replicates (recomputed)
erlotinib = compound: C#Cc1cccc(Nc2ncnc3cc(OCCOC)c(OCCOC)cc23)c1 [erlotinib]
Outline: (§1)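 The values are log-two fold changes in thermal stability compared with solvent controls and come from duplicates. They were obtained by TMTpro 16plex LC-MS/MS, with channel sums equalised, on the supernatant after 21,000xg for 90 min. That supernatant came from crude K562 extract at 1 mg/mL protein treated with 10 μM compound for 30 min, heated for 3 min across 48°C-58°C, pooled and brought to 0.5% NP-40 at 4°C.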

[1] = compound: C/C(=N\NC(=O)C1=CC(=CC=C1)S(=O)(=O)N2CCOCC2)/C3=C(C=CC(=C3)Cl)O
Outline: as §1

[2] = compound: C1=CC(=CC=C1C2=NC3=C(N2)C=C(C=C3)C(=O)N)OC4=CC=C(C=C4)Cl
Outline: as §1

[3] = compound: C1=CC2=C(C=CC(=C2)/C=C\3/C(=O)NC(=NCC4=CC=CS4)S3)N=C1
Outline: as §1

[4] = compound: C1=CC2=NC=CN=C2C=C1/C=C/3\C(=O)NC(=O)S3
Outline: as §1

[5] = compound: C1=CC=C(C=C1)C2=NC(=C(N2)C3=CC=NC=C3)C4=CC(=C(C=C4)Cl)O
Outline: as §1

[6] = compound: C1=CC=C2C(=C1)C3=NNC4=CC=CC(=C43)C2=O
Outline: as §1

[7] = compound: C1CCN(C1)C(=O)NC2=CC=CC(=C2)NC3=NC=C(C(=N3)NCCC4=CN=CN4)Br
Outline: as §1

[8] = compound: C1CN(CCC1(CC2=CC=C(C=C2)Cl)N)C3=NC=NC4=C3C=CN4
Outline: as §1

IRAK-1-4 Inhibitor I = compound: C1COCCN1CCN2C3=CC=CC=C3N=C2NC(=O)C4=CC(=CC=C4)[N+](=O)[O-] [IRAK-1-4 Inhibitor I]
Outline: as §1

Measured: log2 fold change

ANLN (UniProt Q9NQW6)
inactive: erlotinib -0.006 | [1] -0.142 | [2] 0.007 | [3] -0.019 | [4] -0.072 | [5] 0.01 | [6] -0.019 | [7] -0.045 | [8] -0.002 | IRAK-1-4 Inhibitor I -0.017

AKAP8 (UniProt O43823)
inactive: erlotinib -0.015 | [1] 0.002 | [2] 0.038 | [3] -0.005 | [4] -0.04 | [5] 0.045 | [6] -0.047 | [7] 0.044 | [8] 0 | IRAK-1-4 Inhibitor I 0.089

ABL2 (UniProt P42684)
UniProt P42684, sequence (P42684 whole entry, looked up): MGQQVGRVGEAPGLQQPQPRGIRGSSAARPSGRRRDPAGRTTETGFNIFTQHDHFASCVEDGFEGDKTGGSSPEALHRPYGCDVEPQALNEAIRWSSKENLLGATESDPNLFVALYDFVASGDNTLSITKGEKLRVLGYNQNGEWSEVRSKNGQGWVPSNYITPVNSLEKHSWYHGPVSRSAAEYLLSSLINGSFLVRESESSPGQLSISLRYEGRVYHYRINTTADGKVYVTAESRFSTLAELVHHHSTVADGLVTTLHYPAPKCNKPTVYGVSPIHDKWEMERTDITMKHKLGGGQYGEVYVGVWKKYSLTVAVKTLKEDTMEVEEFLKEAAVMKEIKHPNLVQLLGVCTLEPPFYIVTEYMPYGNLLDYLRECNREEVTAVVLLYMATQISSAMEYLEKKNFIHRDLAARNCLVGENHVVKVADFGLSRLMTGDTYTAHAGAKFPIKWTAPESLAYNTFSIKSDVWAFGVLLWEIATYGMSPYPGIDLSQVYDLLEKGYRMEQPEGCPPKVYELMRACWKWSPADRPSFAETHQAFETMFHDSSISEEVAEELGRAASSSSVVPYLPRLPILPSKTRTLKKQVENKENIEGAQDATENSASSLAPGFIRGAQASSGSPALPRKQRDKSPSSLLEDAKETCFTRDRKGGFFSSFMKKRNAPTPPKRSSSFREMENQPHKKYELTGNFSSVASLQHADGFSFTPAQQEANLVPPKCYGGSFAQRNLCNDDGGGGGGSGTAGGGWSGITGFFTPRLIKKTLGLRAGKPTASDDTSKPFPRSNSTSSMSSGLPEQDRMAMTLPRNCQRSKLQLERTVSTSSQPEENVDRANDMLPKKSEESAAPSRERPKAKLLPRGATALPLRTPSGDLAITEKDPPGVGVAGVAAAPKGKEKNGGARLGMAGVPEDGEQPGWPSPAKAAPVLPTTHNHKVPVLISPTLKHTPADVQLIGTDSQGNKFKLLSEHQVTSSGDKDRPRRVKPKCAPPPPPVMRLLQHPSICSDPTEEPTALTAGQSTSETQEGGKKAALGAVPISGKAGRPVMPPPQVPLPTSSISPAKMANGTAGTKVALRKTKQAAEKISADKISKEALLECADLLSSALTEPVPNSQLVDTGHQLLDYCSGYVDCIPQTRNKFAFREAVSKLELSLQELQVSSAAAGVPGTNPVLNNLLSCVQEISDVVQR
inactive: erlotinib -0.046 | [1] 0.068 | [2] 0.053 | [3] -0.014 | [4] -0.013 | [5] 0.045 | [6] -0.003 | [7] -0.065 | [8] -0.141 | IRAK-1-4 Inhibitor I -0.068

ACLY (UniProt P53396)
inactive: erlotinib -0.006 | [1] 0.037 | [2] -0.018 | [3] -0.013 | [4] -0.011 | [5] -0.016 | [6] -0.018 | [7] 0.002 | [8] 0.019 | IRAK-1-4 Inhibitor I -0.01

ANXA11 (UniProt P50995)
inactive: erlotinib 0.015 | [1] 0.031 | [2] 0.025 | [3] -0.022 | [4] 0.017 | [5] -0.079 | [6] -0.016 | [7] 0.011 | [8] 0.033 | IRAK-1-4 Inhibitor I 0.006

APAF1 (UniProt O14727)
inactive: erlotinib 0.005 | [1] 0.084 | [2] -0.054 | [3] 0.019 | [4] -0.016 | [5] -0.029 | [6] -0.003 | [7] 0.022 | [8] 0.015 | IRAK-1-4 Inhibitor I -0.021

AGPS (UniProt O00116)
inactive: erlotinib 0.033 | [1] -0.086 | [2] -0.014 | [3] 0.037 | [4] 0.019 | [5] -0.039 | [6] -0.082 | [7] -0.034 | [8] 0.015 | IRAK-1-4 Inhibitor I 0.023

AK4 (UniProt P27144)
UniProt P27144, sequence (P27144 whole entry, looked up): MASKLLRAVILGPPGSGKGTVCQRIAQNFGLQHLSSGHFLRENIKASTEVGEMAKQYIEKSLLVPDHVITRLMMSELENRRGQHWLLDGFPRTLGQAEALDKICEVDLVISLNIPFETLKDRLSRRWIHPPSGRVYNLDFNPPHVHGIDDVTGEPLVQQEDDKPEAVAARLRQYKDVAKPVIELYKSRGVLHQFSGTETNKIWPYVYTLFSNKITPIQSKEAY
inactive: erlotinib -0.024 | [1] 0.024 | [2] -0.024 | [3] -0.01 | [4] -0.01 | [5] 0.015 | [6] 0.015 | [7] 0.036 | [8] 0.02 | IRAK-1-4 Inhibitor I -0.002

AK2 (UniProt P54819)
inactive: erlotinib -0.011 | [1] -0.052 | [2] 0.035 | [3] -0.002 | [4] 0.002 | [5] 0.016 | [6] 0.014 | [7] -0.008 | [8] -0.002 | IRAK-1-4 Inhibitor I 0.005

ASCC2 (UniProt Q9H1I8)
inactive: erlotinib 0.04 | [1] -0.106 | [2] -0.077 | [3] 0.083 | [4] 0.029 | [5] -0.016 | [6] -0.048 | [7] -0.054 | [8] 0.037 | IRAK-1-4 Inhibitor I -0.042

AGPAT1 (UniProt Q99943)
inactive: erlotinib 0.012 | [1] 0.027 | [2] -0.145 | [3] 0.05 | [4] 0.028 | [5] -0.023 | [6] -0.01 | [7] -0.019 | [8] 0.01 | IRAK-1-4 Inhibitor I 0.036

ARHGEF2 (UniProt Q92974)
UniProt Q92974, sequence (Q92974 whole entry, looked up): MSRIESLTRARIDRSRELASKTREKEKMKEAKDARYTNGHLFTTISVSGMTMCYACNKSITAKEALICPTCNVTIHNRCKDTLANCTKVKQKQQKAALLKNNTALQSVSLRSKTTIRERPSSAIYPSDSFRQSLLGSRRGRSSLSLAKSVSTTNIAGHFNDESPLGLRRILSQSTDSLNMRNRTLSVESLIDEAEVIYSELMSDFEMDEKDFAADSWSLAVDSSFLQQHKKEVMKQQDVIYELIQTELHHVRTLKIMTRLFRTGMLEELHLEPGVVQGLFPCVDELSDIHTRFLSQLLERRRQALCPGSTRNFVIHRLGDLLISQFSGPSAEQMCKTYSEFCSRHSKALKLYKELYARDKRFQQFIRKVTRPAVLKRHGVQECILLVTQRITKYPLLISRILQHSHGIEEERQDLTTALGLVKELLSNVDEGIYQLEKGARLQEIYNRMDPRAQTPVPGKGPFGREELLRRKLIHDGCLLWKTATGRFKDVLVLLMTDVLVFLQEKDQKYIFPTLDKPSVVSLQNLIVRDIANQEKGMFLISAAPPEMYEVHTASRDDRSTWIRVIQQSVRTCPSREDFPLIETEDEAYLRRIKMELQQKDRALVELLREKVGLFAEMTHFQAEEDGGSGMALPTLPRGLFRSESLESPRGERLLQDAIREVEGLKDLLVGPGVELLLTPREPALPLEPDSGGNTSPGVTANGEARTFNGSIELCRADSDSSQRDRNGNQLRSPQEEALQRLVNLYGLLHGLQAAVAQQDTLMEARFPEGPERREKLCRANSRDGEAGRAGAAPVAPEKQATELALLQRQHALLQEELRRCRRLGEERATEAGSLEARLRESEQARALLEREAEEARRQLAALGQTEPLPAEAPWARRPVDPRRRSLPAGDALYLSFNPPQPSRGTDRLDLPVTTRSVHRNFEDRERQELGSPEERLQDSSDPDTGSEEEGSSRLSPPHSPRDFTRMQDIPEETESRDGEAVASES
inactive: erlotinib -0.006 | [1] -0.041 | [2] -0.014 | [3] -0.017 | [4] 0.002 | [5] 0.039 | [6] -0.007 | [7] -0.051 | [8] -0.018 | IRAK-1-4 Inhibitor I -0.005

ARL1 (UniProt P40616)
inactive: erlotinib 0.006 | [1] -0.212 | [2] 0.037 | [3] -0.022 | [4] -0.03 | [5] -0.013 | [6] -0.018 | [7] -0.046 | [8] 0.025 | IRAK-1-4 Inhibitor I 0.053

ARL8A (UniProt Q96BM9)
UniProt Q96BM9, sequence (Q96BM9 whole entry, looked up): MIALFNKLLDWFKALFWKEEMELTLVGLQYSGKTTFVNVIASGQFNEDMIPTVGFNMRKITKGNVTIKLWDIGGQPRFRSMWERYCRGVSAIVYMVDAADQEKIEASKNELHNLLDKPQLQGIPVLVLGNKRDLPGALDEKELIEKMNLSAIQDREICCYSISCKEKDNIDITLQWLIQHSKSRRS
inactive: erlotinib -0.223 | [1] -0.039 | [2] 0.176 | [3] 0.157 | [4] 0.036 | [5] 0 | [6] -0.041 | [7] 0.026 | [8] 0.028 | IRAK-1-4 Inhibitor I 0.091

ANKRD54 (UniProt Q6NXT1)
inactive: erlotinib -0.005 | [1] 0.01 | [2] 0.122 | [3] -0.036 | [4] 0.025 | [5] 0.037 | [6] 0.02 | [7] 0.008 | [8] -0.035 | IRAK-1-4 Inhibitor I 0.003

ARMCX5 (UniProt Q6P1M9)
inactive: erlotinib -0.08 | [1] 0.047 | [2] -0.004 | [3] 0.157 | [4] 0.001 | [5] 0.03 | [7] 0.075 | [8] -0.039 | IRAK-1-4 Inhibitor I -0.08
active: [6] -0.35

ARHGAP6 (UniProt O43182)
inactive: erlotinib 0.013 | [1] -0.145 | [2] -0.04 | [3] 0.061 | [4] 0.07 | [5] 0.041 | [6] -0.005 | [7] -0.016 | [8] 0.037 | IRAK-1-4 Inhibitor I 0.015

AIFM2 (UniProt Q9BRQ8)
UniProt Q9BRQ8, sequence (Q9BRQ8 whole entry, looked up): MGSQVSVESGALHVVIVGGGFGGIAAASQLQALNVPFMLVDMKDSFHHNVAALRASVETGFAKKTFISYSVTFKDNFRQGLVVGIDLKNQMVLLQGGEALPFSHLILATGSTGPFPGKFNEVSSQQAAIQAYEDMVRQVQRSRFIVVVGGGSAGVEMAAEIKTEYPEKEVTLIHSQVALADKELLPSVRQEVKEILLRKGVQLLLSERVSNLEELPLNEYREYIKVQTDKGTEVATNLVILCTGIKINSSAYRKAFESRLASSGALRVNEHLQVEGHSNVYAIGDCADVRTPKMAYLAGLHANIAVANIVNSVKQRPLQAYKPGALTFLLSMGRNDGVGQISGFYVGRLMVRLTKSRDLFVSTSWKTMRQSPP
inactive: erlotinib -0.094 | [1] 0 | [2] 0.224 | [3] 0.071 | [4] -0.117 | [5] 0.117 | [6] 0.068 | [7] -0.025 | [8] 0.018 | IRAK-1-4 Inhibitor I -0.01

ABHD17B (UniProt Q5VST6)
inactive: erlotinib -0.08 | [1] -0.047 | [2] -0.011 | [3] 0.044 | [4] -0.043 | [5] 0 | [6] 0.021 | [7] 0.064 | [8] -0.111 | IRAK-1-4 Inhibitor I 0.014

ANKRD30B (UniProt Q9BXX2)
inactive: erlotinib 0.077 | [1] 0.106 | [2] -0.053 | [3] -0.115 | [4] 0.005 | [5] -0.032 | [6] -0.047 | [7] -0.006 | [8] 0.124 | IRAK-1-4 Inhibitor I 0.095

AKAP8L (UniProt Q9ULX6)
inactive: erlotinib 0.061 | [1] 0.093 | [2] 0.032 | [3] 0.002 | [4] 0.017 | [5] 0 | [6] -0.022 | [7] 0.029 | [8] -0.032 | IRAK-1-4 Inhibitor I -0.002

AP1G2 (UniProt O75843)
UniProt O75843, sequence (O75843 whole entry, looked up): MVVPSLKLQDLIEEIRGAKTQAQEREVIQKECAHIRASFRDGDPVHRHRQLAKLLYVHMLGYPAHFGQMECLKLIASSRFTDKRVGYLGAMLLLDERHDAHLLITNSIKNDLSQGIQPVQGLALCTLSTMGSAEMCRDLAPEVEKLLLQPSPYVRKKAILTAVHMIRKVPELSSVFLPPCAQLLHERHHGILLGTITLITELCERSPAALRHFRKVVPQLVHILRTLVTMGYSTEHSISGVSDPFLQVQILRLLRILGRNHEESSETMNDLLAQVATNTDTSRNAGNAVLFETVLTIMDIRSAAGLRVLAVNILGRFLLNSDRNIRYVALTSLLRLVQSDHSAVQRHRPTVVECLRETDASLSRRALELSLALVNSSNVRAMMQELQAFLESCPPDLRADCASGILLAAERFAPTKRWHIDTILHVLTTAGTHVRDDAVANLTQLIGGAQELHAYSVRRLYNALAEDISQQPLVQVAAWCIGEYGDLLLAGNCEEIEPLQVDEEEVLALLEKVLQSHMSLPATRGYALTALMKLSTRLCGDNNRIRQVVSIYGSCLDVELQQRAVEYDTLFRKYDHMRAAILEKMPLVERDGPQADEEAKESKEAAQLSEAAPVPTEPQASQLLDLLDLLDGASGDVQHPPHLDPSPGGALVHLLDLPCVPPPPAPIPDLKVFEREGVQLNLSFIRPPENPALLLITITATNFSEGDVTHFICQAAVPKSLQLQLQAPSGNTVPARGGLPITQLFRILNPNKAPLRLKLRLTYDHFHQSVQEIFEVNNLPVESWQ
inactive: erlotinib 0.052 | [1] 0.016 | [2] 0.068 | [3] -0.116 | [4] -0.07 | [5] 0 | [6] 0.001 | [7] -0.003 | [8] 0.034 | IRAK-1-4 Inhibitor I -0.007

AKT1 (UniProt P31749)
inactive: erlotinib -0.008 | [1] 0.042 | [2] -0.004 | [3] 0.121 | [4] 0.019 | [5] 0.059 | [6] 0.018 | [7] -0.034 | [8] 0.03 | IRAK-1-4 Inhibitor I -0.005

ALDH2 (UniProt P05091)
inactive: erlotinib -0.048 | [1] 0.009 | [2] -0.062 | [3] 0.03 | [4] 0.042 | [5] -0.016 | [6] 0.175 | [7] 0.011 | [8] 0.023 | IRAK-1-4 Inhibitor I 0.003

ABHD11 (UniProt Q8NFV4)
inactive: erlotinib -0.064 | [1] -0.049 | [2] 0.001 | [3] 0.057 | [4] -0.008 | [5] 0.171 | [6] 0.011 | [7] -0.047 | [8] 0.015 | IRAK-1-4 Inhibitor I -0.014

AGO4 (UniProt Q9HCK5)
inactive: erlotinib -0.038 | [1] -0.008 | [2] 0.031 | [3] -0.02 | [4] -0.031 | [5] 0.009 | [6] -0.015 | [7] 0.009 | [8] 0.016 | IRAK-1-4 Inhibitor I -0.009

ACIN1 isoform 5 (UniProt Q9UKV3)
UniProt Q9UKV3, sequence (Q9UKV3 whole entry, looked up): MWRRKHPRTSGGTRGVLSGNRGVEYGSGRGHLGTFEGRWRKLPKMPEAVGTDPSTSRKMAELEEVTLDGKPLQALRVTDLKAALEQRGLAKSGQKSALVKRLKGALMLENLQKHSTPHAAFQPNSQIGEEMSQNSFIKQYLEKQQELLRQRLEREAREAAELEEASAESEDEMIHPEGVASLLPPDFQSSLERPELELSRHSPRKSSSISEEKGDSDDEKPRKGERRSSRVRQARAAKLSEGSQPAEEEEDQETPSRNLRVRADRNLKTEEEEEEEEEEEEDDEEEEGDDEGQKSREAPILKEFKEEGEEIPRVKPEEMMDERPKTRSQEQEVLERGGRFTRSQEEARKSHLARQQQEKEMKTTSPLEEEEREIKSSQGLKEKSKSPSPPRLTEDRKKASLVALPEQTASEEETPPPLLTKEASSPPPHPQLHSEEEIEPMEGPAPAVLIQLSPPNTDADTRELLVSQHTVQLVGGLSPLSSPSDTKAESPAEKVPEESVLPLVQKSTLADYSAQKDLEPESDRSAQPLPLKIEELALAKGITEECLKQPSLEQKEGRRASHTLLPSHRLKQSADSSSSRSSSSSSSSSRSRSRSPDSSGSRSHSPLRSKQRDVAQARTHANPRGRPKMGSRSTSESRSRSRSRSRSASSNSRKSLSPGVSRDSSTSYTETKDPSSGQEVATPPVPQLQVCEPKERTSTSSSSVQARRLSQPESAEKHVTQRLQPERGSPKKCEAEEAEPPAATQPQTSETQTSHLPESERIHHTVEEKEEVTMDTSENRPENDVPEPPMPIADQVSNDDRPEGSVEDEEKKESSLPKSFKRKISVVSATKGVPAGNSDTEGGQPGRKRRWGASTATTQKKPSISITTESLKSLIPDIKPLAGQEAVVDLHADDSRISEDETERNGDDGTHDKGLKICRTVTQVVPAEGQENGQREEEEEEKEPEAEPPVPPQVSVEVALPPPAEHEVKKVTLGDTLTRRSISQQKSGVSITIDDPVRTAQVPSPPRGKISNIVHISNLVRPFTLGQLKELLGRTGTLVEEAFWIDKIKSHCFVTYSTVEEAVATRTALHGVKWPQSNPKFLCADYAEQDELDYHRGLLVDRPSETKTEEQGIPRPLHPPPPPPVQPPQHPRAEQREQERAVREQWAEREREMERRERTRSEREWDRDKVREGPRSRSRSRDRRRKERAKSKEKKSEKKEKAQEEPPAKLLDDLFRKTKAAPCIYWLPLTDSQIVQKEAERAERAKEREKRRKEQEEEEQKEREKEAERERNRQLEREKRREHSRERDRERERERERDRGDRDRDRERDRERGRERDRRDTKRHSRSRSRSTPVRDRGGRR
inactive: erlotinib -0.011 | [1] -0.025 | [2] -0.023 | [3] -0.028 | [4] -0.037 | [5] 0.001 | [6] -0.001 | [7] -0.006 | [8] -0.007 | IRAK-1-4 Inhibitor I -0.006
